Compound activity deposited in PubChem by National Center for Advancing Translational Sciences (NCATS).
Cruzain inh Det: cruzain (T. cruzi) inhibition with detergent | P25779 | purified cruzain, Z-FR-AMC fluorescence, 0.01% Triton | Potency, µM, hits mostly inhibitors | actives 0.43% (n = 200,000) | AID 1478; note: nearly all actives have a fitted effect of over 40% in size
Target sequence (P25779 123-467 limits assumed): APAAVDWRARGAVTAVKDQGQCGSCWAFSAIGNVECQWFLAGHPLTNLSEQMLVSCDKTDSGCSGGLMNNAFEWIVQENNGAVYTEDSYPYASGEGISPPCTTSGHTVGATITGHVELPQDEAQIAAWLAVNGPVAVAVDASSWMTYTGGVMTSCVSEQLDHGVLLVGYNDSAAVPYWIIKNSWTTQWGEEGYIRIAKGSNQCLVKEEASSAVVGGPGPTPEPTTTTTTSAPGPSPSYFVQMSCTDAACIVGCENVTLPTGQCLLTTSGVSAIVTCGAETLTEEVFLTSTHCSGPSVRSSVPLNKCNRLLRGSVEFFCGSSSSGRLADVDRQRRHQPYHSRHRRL
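In this qHTS format, compounds are incubated with 1.5 nM cruzain for 15 min at room temperature before 2 uM Z-FR-AMC is added. Release of AMC is followed at 360/450 nm, and progress is taken as the 60 s fluorescence difference.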
Cruzain noTriton: cruzain (T. cruzi) inhibition without detergent; AID 1476; purified cruzain, Z-FR-AMC fluorescence, no detergent; actives 2.3% (n = 200,000); Potency, µM, most hits filed as inhibitors; P25779; note: nearly all actives have a fitted effect of over 40% in size
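Purified cruzain at 1.5 nM, pre-incubated 15 min with compound at room temperature in 100 mM sodium acetate pH 5.5, 5 mM DTT, 0.00005% Triton X-100. Reaction started with 2 uM Z-FR-AMC; AMC fluorescence increase over 60 s gives rate.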
Each line names hits and unclear results; the compound was inactive in the other large screens. Rows were chosen to be rich in hits. Some 2.4% of all compounds tested hit in one or more screens of this group. Calls come from the whole dose curve; as a rule, active = well fitted curve in the direction sought with a large enough effect; inconclusive = small, poorly fitted or top-dose-only effect, or another doubt; inactive = no such curve, though single readings can be large; an effect the other way counts as inactive or inconclusive.

CC(=O)N1CCc2cc(S(=O)(=O)NC(CC(C)C)C(=O)NCCc3cccc(C)c3)ccc21 (stereo not given)	none
CCOc1ccccc1N(C)C(=O)Cn1cnc2sc(C)c(S(=O)(=O)N3CCC(C)CC3)c2c1=O	none
COC(=O)c1cc2oc3ccccc3c2n1CC(=O)Nc1ccc(N(C)C)cc1	none
CCc1nc(NCC(C)C)c(C#N)c2c1COC(C)(C)C2	none
CCCc1ccc(-c2cc(C(=O)Nc3ccc([N+](=O)[O-])cn3)c3ccccc3n2)cc1	Cruzain noTriton 25µM
CC(C)(C)Nc1nc(N2CCCC2)nc(N2CCCC2)n1	none
[N-]=[N+]=Nc1ccc(C(=O)CSC[C@H](NC(=O)CC[C@H](N)C(=O)O)C(=O)NCC(=O)O)cc1	Cruzain noTriton inconclusive
CC(=O)c1cccc(NC(=O)c2ccc3c(c2)N(Cc2ccc(C)cc2)CCS3)c1	Cruzain noTriton 13µM
Cc1ccc(N2CCN(C(=O)c3cn(C)c4ccc(S(=O)(=O)N(C)C5CCCCC5)cc4c3=O)CC2C)cc1 (stereo not given)	none
O=C(CSc1ccc(-c2nc3ccccc3[nH]2)cn1)Nc1ccc(S(=O)(=O)N2CCCC2)cc1	Cruzain noTriton 32µM
COc1ccc(-n2c(=O)c(-c3ccc(Cl)cc3)nc3cnc(N4CCNCC4)nc32)cc1	none
O=C(/C=C/c1ccc(O)cc1)c1ccc(NC2=C(N3CCCCC3)C(=O)c3ccccc3C2=O)cc1	Cruzain noTriton 13µM
Cc1ccc(CNC(=O)c2ccc3c(c2)N(Cc2ccccc2Cl)C(=O)CS3)cc1	none
O=C(COC(=O)c1c2c(nc3ccccc13)CCCCC2)NCc1ccc2c(c1)OCO2	none
CC(=O)c1ccc(NC(=O)c2ncn(-c3ccccc3)n2)cc1	none
O=C(CSc1oc(-c2ccccc2)nc1S(=O)(=O)c1ccc(Cl)cc1)c1ccccc1	Cruzain noTriton inconclusive
O=C(Nc1nnc(COc2ccc(Cl)cc2)s1)C1CCCO1 (stereo not given)	none
Cc1ccc(N2CCN(S(=O)(=O)c3ccc(F)c(C(=O)Nc4ccc(Cl)cc4Cl)c3)CC2C)cc1 (stereo not given)	none
Cc1oc(-c2cccc(Cl)c2)nc1Cn1c(SCc2ccccc2F)nc2ccncc21	none
O=C(COc1ccc(Cl)cc1)Nc1nnc(-c2ccc3c(c2)CCCC3)o1	Cruzain noTriton 7.9µM
COc1cccc(/C=N/NC(=O)c2cccc([N+](=O)[O-])c2)c1OS(=O)(=O)c1ccccc1	none
CSc1ccc(CCNC(=O)Cn2ccc3cc(S(=O)(=O)N4CCCCCC4)ccc32)cc1	none
CC(C)[C@H](NC(=O)OCc1ccccc1)C(=O)N[C@H](C=O)Cc1ccccc1	Cruzain inh Det 0.032µM, Cruzain noTriton 0.032µM
Cc1ccc(SCC(=O)Nc2ccc(N3CCN(c4ccccc4)CC3)c(F)c2)cc1	Cruzain noTriton 10µM
O=C(Nc1ccc(F)cc1)Nc1ccc(Cl)cn1	none
CN(C(=O)CSc1nc(C2CCCC2)nc2c1c(=O)n(C)c(=O)n2C)c1ccccc1	none
CN(C)[C@@H]1C(=O)C(C(N)=O)=C(O)[C@]2(O)C(=O)C3=C(O)c4c(O)cccc4[C@](C)(O)[C@H]3C[C@@H]12	none
Cc1cccc(OCC(=O)Nc2nonc2-c2ccc(Br)cc2)c1C	none
O=C(COc1cccc(Cl)c1)Nc1nc(-c2ccc(S(=O)(=O)N3CCOCC3)cc2)cs1	Cruzain noTriton 12.6µM
COc1ccc(NC(=O)C(Cc2ccccc2)NS(=O)(=O)c2ccc3c(c2)CCN3C(C)=O)cc1 (stereo not given)	none
CCN(CC)c1ccc(C2Nc3cccc4cccc(c34)N2)c(O)c1	Cruzain noTriton 13µM
COc1ccc(NC(=O)CC2C(=O)N(c3ccccc3)C(=O)N2Cc2cccnc2)cc1 (stereo not given)	none
COc1ccc(NC(=O)Cn2cc(S(=O)(=O)N3CCN(c4ccccc4F)CC3)c3ccccc3c2=O)cc1Cl	Cruzain noTriton 7.9µM
NS(=O)(=O)c1ccc(CCNC(=O)c2ccc3nc(CCc4ccccc4)oc3c2)cc1	none
Cc1ccc(-c2cc(NC(=O)COc3ccc(Cl)cc3C)on2)cc1	Cruzain noTriton 10µM
Cc1nc2ccc(S(=O)(=O)NC(C(=O)NCc3ccc(Cl)cc3)C(C)C)cc2s1 (stereo not given)	none
COc1cccc(C(=O)Nc2c3c(nn2-c2ccc(Cl)cc2)CS(=O)(=O)C3)c1	none
CCOC(=O)c1c(-c2ccccc2)csc1NC(=O)c1cc(=O)c2ccc(C)cc2o1	none
Cn1nnc2c(N3CCN(c4cccc(Cl)c4)CC3)ncnc21	none
CCc1c(C)c2ccc(O)c(CN3CCN(c4ccccc4)CC3)c2oc1=O	none
Cc1c(C(=O)OCc2ccccc2)[nH]c2c1C(=O)CC(c1ccc(Cl)cc1)C2 (stereo not given)	Cruzain noTriton 7.9µM
COc1ccccc1Nc1nn2c(=O)c3ccc(C(=O)NCCc4ccccc4)cc3nc2s1	none
O=S(=O)(c1ccccc1)c1nc(-c2ccco2)oc1NCc1ccccc1	Cruzain inh Det 22µM, Cruzain noTriton 25µM
Fc1ccc2c(Cl)c(-c3nnc(-c4cccs4)o3)sc2c1	Cruzain noTriton 10µM
COc1cccc(-n2c(=O)c3sc4ccccc4c3n(CC(=O)Nc3ccc(F)cc3F)c2=O)c1	none
Nc1ccc2c(c1)C(=O)c1ccccc1C2=O	none
CC(C)C(NC(=O)OCc1ccccc1)C(=O)O (stereo not given)	none
COc1ccc(S(=O)(=O)Nc2cccc(-c3ccc(N4CCCCCC4)nn3)c2)cc1F	none
C[C@@]1(C(NC(=O)Cc2ccccc2)c2ccc(-c3ccccc3)cc2)C[C@H]1C1CCCCC1 (stereo not given in full)	none
Cn1cc(C(=O)N/N=C/C=C/c2ccccc2)ccc1=O	none
COc1ccccc1CNC(=O)CCn1c(=O)c2ccccc2n(CC(=O)Nc2ccc(C)cc2C)c1=O	none
O=C(N/N=C/c1c[nH]c2c1ccc1ccccc12)c1ccc([N+](=O)[O-])cc1	Cruzain noTriton 6.3µM
CCCc1nnc2n1N=C(c1ccc(-c3cc(Cl)ccc3Cl)o1)CS2	Cruzain noTriton 16µM
FC(F)(F)c1cccc(N2Cc3ccccc3C2)c1	none
COc1cc(-c2nnc(-c3cccs3)o2)cc(OC)c1OC	none
Cc1sc(NC(=O)CSc2nnc(COc3ccc(Cl)cc3)n2C)c(C#N)c1C	Cruzain noTriton 25µM
Cn1cccc1C(=O)N1CCC2(CCN(C(=O)Nc3ccccc3)CC2)CC1	none
CCOc1ccccc1-n1nnc(S(=O)(=O)c2ccc(C)cc2)c1N	none
CN1CCN(c2ncnc3ccc(-c4ccccc4C(F)(F)F)cc23)CC1	none
CCOC(=O)c1c(NC(=O)c2ccc(S(=O)(=O)N(CCOC)CCOC)cc2)sc2c1CC(C)(C)NC2(C)C	none
O=C(CSc1nc2ccc(NC(=O)CSc3nnnn3-c3ccccc3)cc2s1)Nc1ccccc1	Cruzain noTriton 5µM
CCc1ccc(-c2cc(C)no2)cc1S(=O)(=O)N1CCN(c2cccc(Cl)c2)CC1	Cruzain noTriton 25µM
COc1ccc(OCC(=O)N(C)Cc2ccccc2)cc1	none
COC(=O)c1ccc(CSc2nc3ccc(Cl)cc3[nH]2)o1	none
O=C1C2C3C=CC(C4CC34)C2C(=O)N1/N=C/c1ccc(-c2cccc([N+](=O)[O-])c2)o1 (stereo not given)	Cruzain noTriton 25µM
CCN(c1ccccc1)c1nnc(NC(=O)Nc2cccc(Cl)c2C)s1	none
Nc1nc2ccccc2nc1N	Cruzain noTriton 20µM
Cc1nn(C(=O)c2cccs2)c(C)c1CN1C(=O)c2ccccc2C1=O	Cruzain noTriton 20µM
O=C(NCc1nc2ncc(Br)cc2[nH]1)c1ccccc1	none
